Rows were chosen to be rich in hits. Some 4.6% of all compounds tested hit in one or more screens of this group.
PfHsp90 yeast 2 = growth inhibition of PfHsp90-expressing yeast, primary screen, antimalarial PfHsp90 inhibitor project, S. cerevisiae, BacTiter-Glo luminescence, single point, set 2 | BacTiter-Glo ATP, 48 h; yeast lacking PDR1 and PDR3 efflux regulators | inhibition, % at 9.4 µM | 310,000 compounds, 0.32% hits | AID 504621, 2011;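 active means every replicate shows inhibition above about 80%, whatever the replicate mean, limit read from the data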;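 further: 0% = DMSO neutral controls and 100% = 20 µM radicicol positive controls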
TIM10 inh = growth inhibitors of isogenic TIM10 control yeast, primary screen, counter-screen for tim10-1 yeast inhibitor project, luminescence, uHTS; S. cerevisiae TIM10 strain growth, BacTiter-Glo luminescence, 24 h; 330,000 compounds, 1.4% hits; inhibition, % at 10 µM;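 active means inhibition of 40% or more at the single tested concentration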;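 further: wild-type TIM10 isogenic control strain grown at permissive 25 °C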
tim10-1 inh = growth inhibitors of tim10-1 mutant yeast, primary screen, luminescence, uHTS; inhibition, % at 20 µM; 330,000 compounds, 2.2% hits; AID 463190, 2010; S. cerevisiae tim10-1 ts strain growth, BacTiter-Glo, 24 h;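 active means inhibition of at least 40%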;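 further: mutant grown at 25 °C; 0% = DMSO wells with yeast and 100% = wells holding no yeast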
tim23-1 inh = growth inhibitors of tim23-1 mutant yeast, primary screen, luminescence, uHTS. 330,000 compounds, 1.3% hits. inhibition, % at 20 µM. AID 463212, 2010. S. cerevisiae tim23-1 growth, BacTiter-Glo luminescence, 24 h;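 active means growth inhibition of the mutant yeast at or above 50%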;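 further: temperature-sensitive mutant grown at 25 °C; plate controls were DMSO-treated mutant yeast for no effect and medium wells lacking yeast for full effect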
NALP3 yeast inh = NALP3 inflammasome inhibitors in reconstituted yeast, primary screen, luminescence, uHTS. Yeast reconstituted NLRP3/ASC/caspase-1, beta-gal luminescence, 24 h. inhibition, % at 10 µM. 330,000 compounds, 0.39% hits. AID 2825, 2010;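 active means inhibition of 50% or more; inactive means inhibition below 50%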;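 further: plate controls were induced DMSO wells for no effect and uninduced yeast grown without galactose for full effect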
SKKanGAS inh = S. pyogenes SKKanGAS growth inhibitors in kanamycin, primary screen, streptokinase expression inhibitor project, SKKanGAS strain, BacTiter-Glo luminescence | 6 h | inhibition, % at 7.5 µM | 300,000 compounds, 1.3% hits | AID 1662, 2009;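 active means mean replicate score, as percent of positive control median, at least 50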;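 further: strain carries kanamycin resistance gene driven by streptokinase promoter and grows in 40 µg/ml kanamycin; loss of luminescence reflects streptokinase promoter inhibition or plain growth inhibition; 0% = median of DMSO wells and 100% = positive control at its reference dose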
tim10-1 conf = growth inhibitors of tim10-1 mutant yeast, confirmation, single concentration, luminescence, S. cerevisiae | 7,400 compounds, 56% hits | inhibition, % at 20 µM | S. cerevisiae tim10-1 ts strain growth, BacTiter-Glo, 24 h | shares compounds with tim10-1 inh;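 active means inhibition of yeast growth at or above a set limit in either of two repeat tests at 20 µM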;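 further: tim10-1 mutant grown at permissive 25 °C to find synthetic lethal compounds; 0% = DMSO yeast wells and 100% = medium wells without yeast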
Active calls of the source: *.

How did COc1cc(/C=C/C(=O)OCC(=O)Nc2ccc([N+](=O)[O-])cc2)ccc1O do in these assays?
PfHsp90 yeast 2: -36; TIM10 inh: -4; tim10-1 inh: -9; tim23-1 inh: -8; NALP3 yeast inh: -3; SKKanGAS inh: 5

How did CCN(Cc1ccccc1)S(=O)(=O)c1ccc(C(=O)N(CCCN(C)C)c2nc3cc4c(cc3s2)OCCO4)cc1 do in these assays?
PfHsp90 yeast 2: -9; TIM10 inh: -61; tim10-1 inh: 46*; tim23-1 inh: 8; NALP3 yeast inh: 23; SKKanGAS inh: 4; tim10-1 conf: 4

Results for Cn1nnc(NC(=S)NC(=O)c2cc(Cl)ccc2Cl)n1 ?
PfHsp90 yeast 2: 7; TIM10 inh: 11; tim10-1 inh: 41*; tim23-1 inh: 41; NALP3 yeast inh: 17; SKKanGAS inh: 1; tim10-1 conf: 0

Results for CCOC(=O)c1oc2nc(CC(C)C)c3c(c2c1N)CCC3 ?
PfHsp90 yeast 2: 24; TIM10 inh: 38; tim10-1 inh: 40*; tim23-1 inh: 46; NALP3 yeast inh: -7; SKKanGAS inh: -2; tim10-1 conf: 18

Results for C=CCn1c2ccccc2c(=O)c2cc(C#CC3(O)CCCCC3)ccc21 ?
PfHsp90 yeast 2: -11; TIM10 inh: 3; tim10-1 inh: 31; tim23-1 inh: 44; NALP3 yeast inh: 7; SKKanGAS inh: 36

Results for Cc1ccc2nc(N3CCN(C(=O)CCCC(=O)O)CC3)nc(-c3ccccc3)c2c1 ?
PfHsp90 yeast 2: -7; TIM10 inh: 21; tim10-1 inh: 25; tim23-1 inh: 29; NALP3 yeast inh: 5; SKKanGAS inh: 14

Source: PubChem (several laboratories)
